Assay outcomes: PubChem BioAssay, National Center for Advancing Translational Sciences (NCATS)
This is a sample that favours compounds with a hit; in the whole collection about 1.8% have one here.
GLP-1R agonist – agonists of human GLP-1 receptor; 380,000 tested, 0.007% active; AID 624172; HEK293 GLP-1R CRE-luciferase, luminescence, 4-6 h; cells express a hypersensitive GLP-1R form; Potency, µM (series often up to 45.6 µM), inactives show at the top dose activation, most hits filed as activators; P43220; also: potency is read from the fitted curve at half-maximal effect; % of control where 0% means no effect
GLP-1R inv ag – GLP-1 receptor (human) inverse agonism; P43220; 410,000 tested, 1.6% active; Potency, µM (highest dose often 38.3 µM), for the others: at the highest dose activity change, negative = inhibition, hits mostly inhibitors; HEK293 GLP-1R CRE-luciferase, luminescence, 24 h; GLP-1R form is constitutively active; AID 624417; also: potency is read from the fitted curve at half-maximal effect; % is scaled to controls: 0 for no effect and ±100 for the full control effect; nearly all actives have a fitted effect of over 55% in size
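GLP-1R inverse agonism mode: basal reporter luminescence in engineered HEK293 cells measured after one day of compound exposure at 37 deg C, with a 12 min room-temperature detection step.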
PTHR1 agonist – activates the human parathyroid hormone receptor PTHR1; AID 743266; 410,000 tested, 0.075% active; Potency, µM (doses to about 115 µM), for the others: top-dose activation, usual class: activators; HEK293 GP2 PTHR1 cells, GloSensor cAMP luminescence, 1 h; also: potency is read from the fitted curve at half-maximal effect; nearly all actives have a fitted effect of over 55% in size
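HEK-293-derived GP2 cells expressing PTHR1 and a GloSensor cAMP reporter, 3,000/well, plated overnight, given luciferin plus IBMX (each 0.5 mM as added) for 1 h at 37 °C, then compound for 1 h at 37 °C. Luminescence was read after 15 min at room temperature.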
GLP1R cytotox – cytotoxicity in counter-screen for GLP-1R inverse agonists | Potency, µM (highest dose often 38.3 µM), for the others: at the highest dose activity change, negative = inhibition, most hits filed as inhibitors | AID 624418 | 410,000 tested, 0.13% active | HEK293 cAMP-luciferase reporter cells, luminescence, 24 h;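 also: loss of luciferase light is scored as toxicity; potency is read from the fitted curve at half-maximal effect; % is scaled to controls: 0 for no effect and ±100 for the full control effect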
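To flag toxic compounds, the library was rerun on cells for 24 hr at 37 deg C and 5% CO2. Viability-linked luminescence was captured 12 min after adding luciferase detection reagent.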
TSHR antagonist – human thyrotropin receptor antagonism | P16473 | TSHR-expressing cells, TSH-stimulated cAMP HTRF, 2 h; hits give low values | activity change, negative = inhibition, % at 11.5 µM | 330,000 tested, 0.2% active | AID 504810;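 active = activity change below a set negative limit, meaning inhibition stronger than a set level, cut at about -70% in these data; inconclusive = activity change between two set negative limits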; also: % is scaled to controls: 0 for no effect and ±100 for the full control effect
Target sequence (P16473 whole entry, looked up): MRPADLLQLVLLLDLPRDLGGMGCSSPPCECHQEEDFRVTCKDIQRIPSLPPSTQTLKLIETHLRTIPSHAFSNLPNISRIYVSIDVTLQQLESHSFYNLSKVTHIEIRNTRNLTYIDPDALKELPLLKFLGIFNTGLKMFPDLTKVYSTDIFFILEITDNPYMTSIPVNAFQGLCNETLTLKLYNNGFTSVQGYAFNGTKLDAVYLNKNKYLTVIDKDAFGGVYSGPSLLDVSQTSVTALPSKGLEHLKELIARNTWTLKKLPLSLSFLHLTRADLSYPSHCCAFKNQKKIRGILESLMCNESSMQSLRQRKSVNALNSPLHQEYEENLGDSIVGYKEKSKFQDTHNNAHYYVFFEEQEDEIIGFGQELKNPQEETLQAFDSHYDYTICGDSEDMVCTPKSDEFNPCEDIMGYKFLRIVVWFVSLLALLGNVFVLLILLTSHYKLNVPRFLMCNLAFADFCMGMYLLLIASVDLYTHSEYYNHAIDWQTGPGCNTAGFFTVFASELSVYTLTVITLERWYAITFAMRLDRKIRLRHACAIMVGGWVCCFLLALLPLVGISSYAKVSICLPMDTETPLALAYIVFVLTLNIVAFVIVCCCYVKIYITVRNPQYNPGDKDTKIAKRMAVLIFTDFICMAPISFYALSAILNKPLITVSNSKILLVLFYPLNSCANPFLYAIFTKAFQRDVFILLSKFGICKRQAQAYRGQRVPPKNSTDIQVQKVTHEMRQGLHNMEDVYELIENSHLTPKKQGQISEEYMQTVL
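Inhibition of cAMP made by TSHR-expressing cells under TSH stimulation (4nM final, EC80; 2 h, 37 deg C) is quantified with a one-step lysis HTRF kit, anti-cAMP cryptate versus cAMP-d2.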
* marks the source's active call; other numbers are inactive results; i = inactive; ? = inconclusive; nt = no result shown; [ ] = another dose, or the depositor's remark. Unless noted, calls follow the shape of the dose curve; as a rule, active = well fitted curve in the direction sought with a large enough effect; inconclusive = small, poorly fitted or top-dose-only effect, or another doubt; inactive = no such curve, though single readings can be large; an effect the other way counts as inactive or inconclusive.

SMILES	GLP-1R agonist	GLP-1R inv ag	PTHR1 agonist	GLP1R cytotox	TSHR antagonist
CCn1ccnc1CN(C)Cc1cn(-c2cccc(C)c2)nc1-c1cccc(F)c1	-3.2%	12.6µM*	?	?	5.3
CC(=O)SCC(CC(=O)c1ccc(C)cc1)C(=O)O (centres undefined)	-2.3%	nt	nt	nt	nt
COc1nc(SC)nc(Cl)c1Cc1ccc(OC(C)C)cc1	2.7%	?	-23.4%	43.2%	-4.0
Cc1ccc(Cc2c(-c3ccc(C)cc3)nc3ccc(Cl)cn23)cc1	-2.9%	10µM*	i	-4.4%	nt
CN(C)S(=O)(=O)N1CCC(n2cnc3cccnc32)CC1	nt	-8.2%	i	-11.7%	nt
C=CS(=O)(=O)c1ccc(Oc2ccc(S(=O)(=O)C=C)cc2)cc1	-24.1%	?	-35.8%	?	-89.5*
CCc1nn2c(=O)cc(COC(=O)CNC(=O)c3ccccc3)nc2s1	nt	6.6%	i	4.5%	nt
COc1cccc(N2CC(NC(=O)C(c3ccccc3)c3ccccc3)CC2=O)c1 (centres undefined)	nt	-16.8%	i	9.4%	nt
CCN1CCCC1CNC(=O)c1ccc(Sc2ccc(F)cc2)c([N+](=O)[O-])c1 (centres undefined)	10.4%	?	i	3.1%	17.9
Cc1cccc(Oc2ccc(NC(=O)CCC(=O)OCC(=O)c3ccc(Br)cc3)cc2)c1C	nt	-11.4%	i	3.0%	nt
Cc1ccc(C2c3[nH]c4ccccc4c3CCN2C(=O)CCC2CCCC2)cc1 (centres undefined)	nt	10µM*	-4.6%	3.2%	nt
COc1ccccc1NC(=O)CSc1nnc2c3ccccc3n(C(C)C)c2n1	nt	?	-10.5%	-19.0%	nt
CCC(C(=O)NC1CC1)n1nc(C)c2c(C)n(-c3ccc(C)cc3)nc2c1=O (centres undefined)	-4.5%	3.4%	-24.7%	-3.7%	-7.2
CCOc1ccc(C(=O)Nc2ccc3nn(-c4ccc(OC)c(Cl)c4)nc3c2)cc1	-2.2%	3.9%	-13.5%	0.4%	nt
Cc1ccc(NC(=O)Cn2cc(C(=O)c3cccs3)c3ccccc32)cc1C	nt	?	i	-24.0%	nt
CCc1ccccc1NC(=O)Cn1c(=O)n(CCc2ccccc2)c(=O)c2sc3ccccc3c21	0.1%	4.7%	-57.8%	0.0%	nt
Cc1ccc(C2c3[nH]c4ccccc4c3CCN2C(=O)c2ccccc2Br)cc1 (centres undefined)	nt	?	i	-9.4%	nt
Cc1c(C(=O)N(Cc2ccc(N(C)C)cc2)CC2CCCO2)oc2ccccc12 (centres undefined)	30.0%	10µM*	-17.4%	1.1%	-1.9
CCCCCNC(=O)C(c1ccccc1)n1c(=O)c(-c2cc3ccccc3[nH]2)nc2ccccc21 (centres undefined)	nt	?	-13.5%	i	nt
COc1cc2ccccc2cc1C(=O)N1CCc2ccccc21	2.2%	7.94µM*	-26.7%	?	8.6
Cc1ccnc(OC(C(=O)O)C(OCc2ccccc2)(c2ccccc2)c2ccc(C(F)(F)F)cc2)n1 (centres undefined)	-2.3%	10µM*	-30.6%	15.5%	-17.3
O=C(CSc1cccc2cccnc12)N1CCCC1	-44.5%	0.501µM*	-3.0%	0.708µM*	4.3
CC(C)(C)NC(=O)C(c1ccnc2ccccc12)n1c(=O)c(-c2ccccc2)nc2ccccc21 (centres undefined)	nt	?	-19.3%	-10.8%	nt
Cc1onc(-c2ccccc2)c1C(=O)OCC(=O)Nc1ccc(Cl)cc1	-0.2%	11.2µM*	-40.0%	-8.4%	-2.3
COc1cccc(C2NC(=S)NC3=C2CCc2ccccc23)c1 (centres undefined)	-13.2%	?	-2.1%	3.98µM*	-16.7
SMILES	GLP-1R agonist	GLP-1R inv ag	PTHR1 agonist	GLP1R cytotox	TSHR antagonist
Cc1ccccc1CNC(=O)c1cc2cccc3c2n1CC(C)S3 (centres undefined)	nt	10µM*	i	0.1%	nt
O=C(CSc1nnc(-c2ccccc2)o1)Nc1ccccc1F	-0.3%	?	-28.6%	-2.8%	17.8
Cc1ccc(Cn2c(CO)cnc2SCC(=O)Nc2cccc(F)c2)cc1	0.4%	-19.0%	-19.9%	-4.3%	nt
CCc1ccc(/C=C2\SC(=S)N(CCCC(=O)N3CCN(C)CC3)C2=O)cc1	2.4%	10µM*	i	?	nt
C[C@H]1CN([C@@H](C)CO)C(=O)c2cccc(NC(=O)Nc3ccc(C(F)(F)F)cc3)c2O[C@H]1CN(C)C	-4.2%	10µM*	20.0%	18.5%	19.5
CC1CCCC(C)N1CCCNC(=O)c1cc2c(s1)-c1ccccc1OC2 (centres undefined)	4.9%	2µM*	-17.1%	-12.4%	-14.3
CCc1ccccc1N(CC)C(=O)c1cc2c(s1)-c1ccccc1OC2	-1.3%	10µM*	i	-3.2%	nt
COc1ccc(CCNC(=O)c2nnn(CC(=O)Nc3ccc(C)cc3C)c2N)cc1OC	-2.9%	7.5%	i	-26.0%	-81.7*
Nc1ccc2cc3ccc(N)cc3nc2c1	-7.1%	nt	nt	nt	nt
Cc1ccc(NC(=O)Cn2nnc(C(=O)NCCc3ccccc3)c2N)c(C)c1	-2.8%	-4.8%	-21.2%	1.3%	-107.3*
O=C(Cc1c[nH]c2ccccc12)N1CCN(S(=O)(=O)c2ccc(F)cc2)CC1	1.5%	-15.4%	i	-6.4%	nt
CC(C)(C)c1cc(C(=O)NNC(=O)Nc2cccc(Cl)c2)n(Cc2ccccc2)n1	1.1%	5.01µM*	-31.5%	-20.3%	-10.7
c1cnc2cc3c(cc2n1)C1CNCC3C1	-4.8%[110 µM]	nt	nt	nt	nt
C=CCSc1nsc(NC(=O)Nc2ccc(F)cc2)n1	-4.2%	?	-47.0%	?	-81.8*
Cc1cc(C)c(S(=O)(=O)Nc2ccc3oc4c(c3c2)CCCC4)cc1C	nt	?	-6.1%	26.2%	nt
CCCNC(=O)C1(C)CCCN(Cc2ccccc2-c2ccccc2)C1 (centres undefined)	14.2%	-15.7%	-10.1%	-2.5%	nt
Cc1cccc(NC(=O)CSc2cccc3cccnc23)c1	23.9%	-7.8%	i	-9.3%	12.0
CCn1cc(S(=O)(=O)c2cccc(C)c2)c(=O)c2cc(F)c(N3CCN(c4ccccc4)CC3)cc21	nt	-17.7%	-23.7%	-3.1%	nt
CN1CCN(S(=O)(=O)c2cccc(C(=O)N(C)Cc3cccs3)c2)CC1	2.3%	20.5%	i	0.5%	16.2
